Source: PubChem BioAssay (several laboratories)
CYP2C19 inhib: human CYP2C19 inhibition | P33261 | CYP2C19 Supersomes, luciferin-H EGE luminescence, 30 min | inhibition, % at 5 µM | actives 21% (n = 96,000);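 active = CYP2C19 inhibition above a set limit at 5 µM in the primary screen, cut at about 50% in these data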
CYP2C19 act: cytochrome P450 2C19 (human) activation; recombinant CYP2C19, luciferin-H EGE luminescence; active compounds read high; 0 = fully inhibited enzyme, 1 = untreated enzyme; activation factor at 5 µM; 96,000 tested, under 10 active; AID 1025;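 active = activation factor of at least 2 at 5 µM in the primary screen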
CYP2C9 activ: activators of human CYP2C9 | P11712 | recombinant CYP2C9, luciferin-H conversion, luminescence; active compounds read high; factor 1 = untreated enzyme, 0 = blocked | activation factor at 5 µM | actives 1.4% (n = 96,000) | AID 1024;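 active = activation factor of 2 or more for CYP2C9 at a 5 µM dose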
PostGolgi yeast: growth inhibition of a yeast mutant, post-Golgi transport screen. post-Golgi transport phenotypic cell assay. inhibition, % at 10 µM. actives 0.9% (n = 98,000);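 also: yeast cells grown in 1536-well plates; yeast grown about 18 h at 30C before absorbance read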
PostGolgi ctrl: yeast control strain growth, post-Golgi counter-screen; efflux-deficient yeast background strain, growth absorbance A615, 16 h; inhibition, % at 10 µM; actives 5% (n = 98,000); AID 738
CYP2C9 inhib: human CYP2C9 inhibition. inhibition, % at 5 µM. P11712. CYP2C9 Supersomes, luciferin-H conversion, luminescence. actives 20% (n = 96,000);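 active = blocking of liver enzyme CYP2C9 beyond about 50% at 5 µM, limit read from the data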
A number is an active result; . = inactive; / = not tested or not shown. An excerpt weighted towards active compounds, which were near 32% of everything screened. Rule as the data show it, unless noted: active = inhibition above about 30%; inactive = the rest.

SMILES	CYP2C19 inhib	CYP2C19 act	CYP2C9 activ	PostGolgi yeast	PostGolgi ctrl	CYP2C9 inhib
O=C(NCc1ccco1)N1c2ccccc2Sc2ccccc21	50.0	.	.	.	.	57.5
O=C(CSc1nc2ccccc2c(=O)[nH]1)c1cccs1	.	.	.	.	.	66
CCC(=O)Nc1ccc(S(=O)(=O)Nc2cc(C)on2)cc1	.	.	.	.	.	.
CCN(CC)S(=O)(=O)c1ccc(NC(=O)CC(NC(C)=O)c2ccccc2)cc1 (centres undefined)	.	.	.	.	40.1	86.1
CCc1nnc(NC(=O)c2c(O)c3cccc4c3n(c2=O)CC4)s1	.	.	.	/	/	.
CC(=O)NS(=O)(=O)c1ccc(NS(=O)(=O)c2ccc(F)cc2)cc1	.	.	.	.	.	59
O=C(Oc1oc(-c2ccco2)nc1C=Nc1ccc(Cl)cc1)c1ccco1	.	.	.	.	.	.
COc1cccc(C(=O)CN2C(=O)C(C)(C)Oc3ccc(C(=O)N4CCCCCC4)cc32)c1	.	.	.	.	.	66.9
Cc1ccc(O)c(NC(=O)C2CC(c3c(F)cccc3Cl)=NO2)c1 (centres undefined)	94.3	.	.	.	.	.
O=C(c1cccc(S(=O)(=O)N2CCCC2)c1)c1nnc(-c2ccncc2)o1	78	.	.	.	.	90
COCC(C)n1c(-c2ccc3c(c2)NC(=O)CO3)csc1=Nc1ccc(OC(F)F)cc1 (centres undefined)	.	.	.	.	.	69
CSc1nnc(C)c(/C=C/Nc2ccc(Cl)cc2)n1	.	.	.	.	.	57
CCCOc1c(Cl)cc(/C=N/O)cc1OCC	.	.	.	.	.	.
CCOC(=O)C1CCN(Cc2cccc(OC)c2)CC1	77	.	.	.	.	.
O=c1ccc2ccc(OCc3nnc(-c4ccccc4Br)o3)cc2o1	.	.	.	.	.	.
CC(C)(C)c1nn(-c2ccccc2)c2[nH]c(=O)c(CNc3ccc4c(c3)OCCO4)cc12	.	.	.	.	.	.
CC1CCCC(C)N1C(=O)c1ccccc1Nc1ccc(SC(F)F)cc1 (centres undefined)	.	.	.	.	.	.
CCOC(=O)c1sc2cc([N+](=O)[O-])cc(SCC(C)C)c2c1N	.	.	.	.	.	.
CCC(=O)N1CCc2cc(Br)cc(S(=O)(=O)CCC(=O)NCCc3ccccc3)c21	.	.	.	.	.	72
O=C(O)COc1ccc(Cl)cc1CO	.	.	.	.	.	.
Cc1cccc(C)c1NC(=O)N1CCC(n2c(=O)[nH]c3ccccc32)CC1	.	.	.	.	33	.
CNC(=O)CN(C)S(=O)(=O)c1ccc(OC)c(Cl)c1	.	.	.	.	.	.
O=C(CCCn1c(=S)[nH]c2cc3c(cc2c1=O)OCO3)N1CCN(c2ccccc2F)CC1	.	.	.	.	.	.
COc1ccc(Br)cc1-c1noc(-c2ccncc2)n1	.	.	.	.	.	.
O=C(N/N=C/c1ccncc1)c1cc([N+](=O)[O-])cc([N+](=O)[O-])c1O	56	.	.	.	.	100
SMILES	CYP2C19 inhib	CYP2C19 act	CYP2C9 activ	PostGolgi yeast	PostGolgi ctrl	CYP2C9 inhib
CC(C)N1C(=O)CCC1C(=O)NCCc1ccccc1 (centres undefined)	.	.	.	.	.	.
O=C(CCn1ccc2ccccc21)NC1CCCc2ccccc21 (centres undefined)	93.1	.	.	.	.	60.4
C=CCc1ccc(OCCOCCOc2ccccc2[N+](=O)[O-])c(OC)c1	85	.	.	.	.	77
CCCSc1nn2c(=O)c3ccccc3nc2s1	79	.	.	.	.	.
CCn1c2ccccc2c2cc(NC(=O)C(C)Oc3ccc(OC)cc3)ccc21 (centres undefined)	69	.	.	.	.	.
Cn1c2c(c(=O)n(C)c1=O)CN(CC1CCCO1)CN2 (centres undefined)	.	.	.	.	.	.
CCN(CC)c1ccc(C(=O)OCc2cc(=O)oc3cc(O)ccc23)cc1	94	.	2	.	.	.
CC(C)CCSc1nc2c(c(=O)[nH]c(=O)n2C)n1CCCc1ccccc1	.	.	.	.	.	.
